The list is not random: actives were taken first. Their share in the collection is about 2.3%.
MBD2 DNA inh = inhibitors of MBD2 binding to methylated DNA, primary screen, biochemical, TR-FRET, DNA-binding domain, human; Methyl-CpG-binding domain protein 2 (Homo sapiens), Q9UBB5; MBD2 binding to methylated oligonucleotide; inhibition, % at 4.4 µM; 370,000 compounds, 0.31% hits; AID 686964, 2013; in the data active = inhibition above about 13%
UHRF1 binding = UHRF1 methylated DNA binding inhibitors, primary screen, counter-screen for MBD2 inhibitor project, biochemical, TR-FRET, human UHRF1, single concentration | UHRF1 binding to methylated oligo | inhibition, % at 4.4 µM | 370,000 compounds, 0.75% hits; in the data active = inhibition above about 21%;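 also: UHRF1 SRA domain binding a hemimethylated CpG hairpin DNA probe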
Target sequence (Q96T88 whole entry, looked up, the tested form may be a part): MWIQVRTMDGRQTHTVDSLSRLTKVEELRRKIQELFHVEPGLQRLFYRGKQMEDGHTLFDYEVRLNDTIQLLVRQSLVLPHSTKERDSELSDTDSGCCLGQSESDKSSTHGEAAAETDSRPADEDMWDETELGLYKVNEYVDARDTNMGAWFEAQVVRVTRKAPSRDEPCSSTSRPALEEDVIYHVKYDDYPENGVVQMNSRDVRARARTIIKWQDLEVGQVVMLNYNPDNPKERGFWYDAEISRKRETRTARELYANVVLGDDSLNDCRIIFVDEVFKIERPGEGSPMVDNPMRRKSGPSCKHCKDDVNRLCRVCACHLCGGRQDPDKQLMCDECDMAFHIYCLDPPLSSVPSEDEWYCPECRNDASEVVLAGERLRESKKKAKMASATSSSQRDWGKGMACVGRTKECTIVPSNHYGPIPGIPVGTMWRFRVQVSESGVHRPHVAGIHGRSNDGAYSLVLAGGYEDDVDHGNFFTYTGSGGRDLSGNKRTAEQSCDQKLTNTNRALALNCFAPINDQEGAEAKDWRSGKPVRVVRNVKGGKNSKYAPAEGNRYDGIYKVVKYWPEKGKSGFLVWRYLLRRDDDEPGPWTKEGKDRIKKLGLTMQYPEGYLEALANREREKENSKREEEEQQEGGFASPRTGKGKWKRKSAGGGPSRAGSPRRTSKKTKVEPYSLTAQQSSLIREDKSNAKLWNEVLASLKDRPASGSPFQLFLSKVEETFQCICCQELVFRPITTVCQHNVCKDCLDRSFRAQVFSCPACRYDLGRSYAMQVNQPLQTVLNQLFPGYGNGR
PLCg1 inh = PLC-gamma1 enzyme inhibitors, primary screen, biochemical, fluorescence, purified enzyme; 1-phosphatidylinositol 4,5-bisphosphate phosphodiesterase gamma-1 (Homo sapiens), P19174; fluorogenic substrate; inhibition, % at 12.2 µM; 370,000 compounds, 0.84% hits; AID 720700, 2013; in the data active = inhibition above about 9.5%
LEDGF integ inh = blockers of LEDGF/p75-dependent integrase strand transfer – biochemical, TR-FRET, high throughput, primary screen; HIV-1 integrase (with human LEDGF/p75); TR-FRET IN-LEDGF/p75 DNA integration, Eu/Cy5; inhibition, % at 3.7 µM; 370,000 compounds, 0.64% hits; AID 743269, 2014;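 active = inhibition above the screen-wide mean plus 3 SD, cut at about 13% in these data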;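 also: signal is the Cy5 over europium emission ratio at 671 and 618 nm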
PLCb3 inh = human PLC-beta3 inhibitors, primary screen, biochemical, fluorescence; 1-phosphatidylinositol 4,5-bisphosphate phosphodiesterase beta-3 (Homo sapiens), Q01970; Purified PLC-beta3, fluorogenic substrate; inhibition, % at 12.2 µM; 370,000 compounds, 0.18% hits
PLCgamma1 ctr = PLC-gamma1 enzyme inhibitors, counter-screen for PLC-beta3 inhibitor project, biochemical, fluorescence | shares compounds with PLCg1 inh | purified PLC-gamma1, fluorogenic substrate | inhibition, % at 12.3 µM | 3,300 compounds, 3.1% hits | AID 743258, 2014; in the data active = inhibition above about 9.5%
PLCbeta3 conf = PLC-beta3 inhibitor confirmation, biochemical, fluorescence, purified enzyme | shares compounds with PLCg1 inh | fluorogenic substrate fluorescence | inhibition, % at 12.3 µM | 3,300 compounds, 1% hits
Each line names hits and unclear results; the compound was inactive in the other large screens (follow-up assays come after a bar, where shown). Rule as the data show it, unless noted: active = inhibition above about 11%; inactive = the rest.

COc1ccc(C(=O)NCC(=O)OC2CCCCC2=O)cc1 (centres undefined)	PLCb3 inh 14 | PLCgamma1 ctr inactive | PLCbeta3 conf inactive
COc1ccc(CSc2nnc(SCc3ccccc3)s2)cc1	none
CN1C(=O)c2cc(NC(=O)Nc3ccc(F)c(F)c3)ccc2OC[C@H]2O[C@@H](CC(=O)O)CC[C@H]21	none
O=C1C(=O)N(CCO)C(c2ccccc2)/C1=C(\O)c1ccccc1 (centres undefined)	none
Cc1c(C)n(Cc2ccc(-c3ccccc3C(=O)O)cc2)c2ccc(C(=O)N[C@@H](C)c3ccc([N+](=O)[O-])cc3)cc12	none
COc1ccccc1COC(=O)c1cccc(S(=O)(=O)N2CCCC2)c1	PLCg1 inh 10, PLCb3 inh 11 | PLCgamma1 ctr 11 | PLCbeta3 conf 14
O=C(COc1ccccc1)c1ccccc1	none
CCOc1cc(/C=N/NC(=O)C(=O)N/N=C/c2ccc(O)c(OCC)c2)ccc1O	none
Cn1c(NCCCN2CCOCC2)nc2c1c(=O)n(Cc1ccc(Cl)cc1Cl)c(=O)n2C	PLCg1 inh 12 | PLCgamma1 ctr inactive | PLCbeta3 conf inactive
Cc1ccc(NC(=O)CSc2n[nH]c(-c3ccco3)n2)c(C)c1	PLCg1 inh 10.4 | PLCgamma1 ctr inactive | PLCbeta3 conf inactive
O=C(CNC(=O)c1ccco1)NCC(c1ccco1)N1CCCCC1 (centres undefined)	none
O=C1C(NS(=O)(=O)c2cccs2)=C(N2CCOCC2)C(=O)c2ccccc21	PLCg1 inh 9.8 | PLCgamma1 ctr inactive | PLCbeta3 conf inactive
O=C(Nc1cc(Cl)ccc1O)C1CC(c2c(F)cccc2Cl)=NO1 (centres undefined)	PLCg1 inh 10 | PLCgamma1 ctr inactive | PLCbeta3 conf inactive
COc1ccc(NC(=O)c2cc(C3CCCCN3C(=O)c3cc(F)ccc3C)on2)c(C)c1 (centres undefined)	PLCg1 inh 9.7 | PLCgamma1 ctr inactive | PLCbeta3 conf inactive
c1ccc2c(C3OCC4(CCCC4)CO3)cccc2c1	PLCg1 inh 9.6 | PLCgamma1 ctr inactive | PLCbeta3 conf inactive
Cc1ccc(S(=O)(=O)N2CCN(C(=O)N(c3ccccc3)c3ccccc3)CC2)cc1	none
COC(=O)[C@]12C[C@H](CC(=O)N3CCN(C(=O)C4CC4)CC3)C(=O)N(Cc3ccco3)C1=C[C@H](C(C)C)O[C@@H]2C1CC1	none
COC(=O)[C@H]1C[C@@]2(n3ccc4ccccc43)c3ccccc3N[C@H]2N1	none
Cc1ccc(-c2nnc(SCC(=O)NC3CCCC3)n2N)cc1	PLCg1 inh 11.6 | PLCgamma1 ctr inactive | PLCbeta3 conf inactive
CC1CC(C)CN(C(=O)COC(=O)COc2ccccc2C#N)C1 (centres undefined)	PLCg1 inh 12.7 | PLCgamma1 ctr inactive | PLCbeta3 conf inactive
CN(C(=O)c1ccc(C#N)cc1)c1nnc(-c2ccccn2)s1	none
CCC(CO)Nc1cccc2c1S(=O)(=O)N(Cc1cn(Cc3cccc(C(F)(F)F)c3)nn1)Cc1ccccc1O2 (centres undefined)	none
Cc1cnc(NC(=O)c2ccncc2)s1	PLCg1 inh 11.4 | PLCgamma1 ctr inactive | PLCbeta3 conf inactive
CCCCNS(=O)(=O)/C=C/c1ccccc1CNC(=O)OC(C)(C)C	none
Cc1cccn2cc(CNC(=O)c3ccco3)nc12	PLCb3 inh 11 | PLCgamma1 ctr inactive | PLCbeta3 conf inactive
CC(=O)Nc1nnc(SCC(=O)NCCOc2ccccc2)s1	PLCg1 inh 9.9 | PLCgamma1 ctr inactive | PLCbeta3 conf inactive
O=C(NC1CCCCN(Cc2cccc(C(F)(F)F)c2)C1=O)c1cccc(F)c1 (centres undefined)	none
Cc1ccc(S(=O)(=O)N2CCC(C(=O)N3Cc4ccccc4C3)CC2)cc1	PLCg1 inh 10.3 | PLCgamma1 ctr inactive | PLCbeta3 conf inactive
O=C(CSc1ccc2nnc(CCNC(=O)c3ccc(F)cc3)n2n1)NCc1ccco1	PLCg1 inh 13.9 | PLCgamma1 ctr inactive | PLCbeta3 conf inactive
CCn1cc(S(=O)(=O)Nc2ccccc2C(F)(F)F)cn1	none
COc1ccc(/C(C)=N\NC(=O)c2ccco2)cc1	none
COc1ccc2cc(C(=O)NCc3ccco3)c(=O)oc2c1	none
N#C/C(=C\c1ccccc1)C(=O)NNS(=O)(=O)c1cccc([N+](=O)[O-])c1	PLCg1 inh 11 | PLCgamma1 ctr inactive | PLCbeta3 conf inactive
CC(C(=O)N=Nc1c(O)[nH]c2ccccc12)n1cnc2ccccc2c1=O (centres undefined)	PLCg1 inh 10.4, PLCb3 inh 15.7 | PLCgamma1 ctr inactive | PLCbeta3 conf inactive
c1ccc(CN2CCOCCOCCOCC2)cc1	none
C=CCN1C(=O)[C@@H](CC(=O)NCCC(C)C)[C@]2(C(=O)OCC)CCCCC/C=C/12	none
COc1ccc(NC(=O)NC2(C)CCS(=O)(=O)C2)cc1 (centres undefined)	PLCg1 inh 12 | PLCgamma1 ctr inactive | PLCbeta3 conf inactive
COc1ccc(C(c2nnnn2C(C)(C)C)N2CCN(C/C=C/c3ccccc3)CC2)cc1 (centres undefined)	PLCg1 inh 11.4 | PLCgamma1 ctr inactive | PLCbeta3 conf inactive
Cc1ccc(S(=O)(=O)N2CCC(C(=O)Nc3nnc(C4CCCC4)s3)CC2)cc1	PLCg1 inh 15.0 | PLCgamma1 ctr inactive | PLCbeta3 conf inactive
Cc1ccc(NS(=O)(=O)N2CCOCC2)cc1	PLCg1 inh 12.0 | PLCgamma1 ctr inactive | PLCbeta3 conf inactive
COCc1cc(N2CCN(C(=O)OC(C)(C)C)C[C@@H]2C)ccc1N1C[C@@H](C)O[C@@H](C)C1	none
CC(=O)c1c(C)[nH]c(C(=O)OCC(=O)NCCc2ccc(Cl)cc2)c1C	PLCg1 inh 10.7 | PLCgamma1 ctr inactive | PLCbeta3 conf inactive
C=CCN1C(=O)[C@H](CC(=O)NCc2cccs2)[C@@]2(C(=O)OCC)CCCC=C12	none
CCOC(=O)c1c(C)c(C(=O)N(C)C2CCCCC2)c(C)n1C	none
COCCCNC(=O)C[C@H]1C[C@@]2(C(=O)OC)C(=C[C@H](COCc3ccccc3)O[C@@H]2C)N(Cc2ccccc2)C1=O	none
C=CCN(Cc1ccc(Cl)s1)C(=O)c1ccc(F)c(S(=O)(=O)N2CCOCC2)c1	PLCg1 inh 80 | PLCgamma1 ctr inactive | PLCbeta3 conf inactive
C=CCNC(=O)N1CCN(Cc2nc3ccccc3c(=O)[nH]2)CC1	none
CCCCNC(=O)C1c2ccccc2OCC(=O)N1CCc1ccc(OC)c(OC)c1 (centres undefined)	none
O=C(NCc1cccs1)c1ccc([N+](=O)[O-])cc1	PLCg1 inh 10.0, PLCb3 inh 12.2 | PLCgamma1 ctr inactive | PLCbeta3 conf inactive
COc1ccc(NC(=O)CN(C)C(=O)c2cc(-c3ccncc3)nc3ccccc23)cc1	none
CCC(C)Nc1nc2c(c(=O)[nH]c(=O)n2C)n1CCCc1ccccc1 (centres undefined)	PLCg1 inh 10 | PLCgamma1 ctr inactive | PLCbeta3 conf inactive
